Assays:
Experiment in all cases: PBM binding z-score (relative to random genomic background probes); higher = stronger binding; sequences stand for … in GC…GCGATTGACAGCGTAGAATGAAGG
[1] = system: FXR:RXRa (NR concentration 270 nM, RXRa partner concentration 90 nM)
In short: (§1)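 Ligand-free nuclear receptor dimers were bound for 1 h to custom Agilent 4×180K protein-binding microarrays. Detection used antibodies against each partner (one per run). Binding z-scores rest on regression-normalized fluorescence, with random background probes as the reference.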

[2] = system: LXRa:RXRa (NR concentration 270 nM, RXRa partner concentration 90 nM)
In short: as §1

[3] = system: LXRa homodimer (NR concentration 270 nM)
In short: as §1

[4] = system: LXRb:RXRa (NR concentration 270 nM, RXRa partner concentration 90 nM)
In short: as §1

[5] = system: LXRb homodimer (NR concentration 270 nM)
In short: as §1

[6] = system: PPARa:RXRa (NR concentration 270 nM, RXRa partner concentration 90 nM)
In short: as §1

[7] = system: PPARg:RXRa (NR concentration 180 nM, RXRa partner concentration 90 nM)
In short: as §1

[8] = system: PPARg:RXRa 270nM:90nM, anti-RXR (NR concentration 270 nM, RXRa partner concentration 90 nM)
In short: as §1

[9] = system: PPARg:RXRa 30nM:10nM, anti-RXR (NR concentration 30 nM, RXRa partner concentration 10 nM)
In short: as §1

[10] = system: PPARg:RXRa 90nM:30nM, anti-RXR (NR concentration 90 nM, RXRa partner concentration 30 nM)
In short: as §1

[11] = system: PPARg:RXRa DBDmut IVT, anti-RXR (DBD mutation: RXRa K156A/R161A, NR concentration 270 nM, RXRa partner concentration 90 nM)
In short: as §1

[12] = system: PPARg:RXRa IVT, anti-PPARg (NR concentration 270 nM, RXRa partner concentration 90 nM)
In short: as §1

[13] = system: PPARg DBDmut:RXRa IVT, anti-PPARg (DBD mutation: PPARg1 K132A/R137A, NR concentration 270 nM, RXRa partner concentration 90 nM)
In short: as §1

[14] = system: PPARg DBDmut IVT, anti-PPARg (DBD mutation: PPARg1 K132A/R137A, NR concentration 270 nM)
In short: as §1

[15] = system: PPARg homodimer (NR concentration 180 nM)
In short: as §1

[16] = system: PXR:RXRa (NR concentration 270 nM, RXRa partner concentration 90 nM)
In short: as §1

[17] = system: PXR homodimer (NR concentration 270 nM)
In short: as §1

[18] = system: RARa:RXR (NR concentration 270 nM, RXRa partner concentration 90 nM)
In short: as §1

[19] = system: RARa homodimer (NR concentration 270 nM)
In short: as §1

[20] = system: RARb:RXRa (NR concentration 270 nM, RXRa partner concentration 90 nM)
In short: as §1

Row | Sequence | PBM binding z-score [1] | PBM binding z-score [2] | PBM binding z-score [3] | PBM binding z-score [4] | PBM binding z-score [5] | PBM binding z-score [6] | PBM binding z-score [7] | PBM binding z-score [8] | PBM binding z-score [9] | PBM binding z-score [10] | PBM binding z-score [11] | PBM binding z-score [12] | PBM binding z-score [13] | PBM binding z-score [14] | PBM binding z-score [15] | PBM binding z-score [16] | PBM binding z-score [17] | PBM binding z-score [18] | PBM binding z-score [19] | PBM binding z-score [20]
1 | GCGACTGGGGCATCAACAGGTTACCATAACTTAA | -0.21 | 0.22 | -0.147 | 1.42 | -0.367 | 1.48 | 1.15 | 0.92 | -0.0267 | 0.231 | 3.85 | 3.26 | 0.132 | -0.496 | 0.784 | 0.139 | -0.425 | 0.551 | -0.516 | 0.911
2 | CCAGGCAGGTGAGAAGGTAACTCAGCCTCGATTA | -0.311 | -0.32 | -0.49 | -0.277 | -0.875 | 0.473 | 0.238 | 0.813 | -0.448 | 0.0901 | 0.637 | 0.291 | -1.38 | -1.33 | -0.318 | -0.256 | -0.513 | -0.0086 | -0.442 | 0.36
3 | TCTTGTAGATCAATCAGGTTAAGAAAGCCTGAGT | 0.77 | 0.362 | 0.00408 | 0.532 | 0.279 | 0.703 | -0.495 | 1.31 | 2.82 | 2.3 | 1.98 | 0.808 | 1.29 | 0.885 | -0.302 | 0.413 | -0.0985 | 0.669 | -0.252 | 0.281
4 | CCTACTGGGCCATCAGGTCAGTGATATCAACGTT | 0.148 | 0.0376 | 0.047 | 0.311 | -0.379 | 1.91 | 2.01 | 2.42 | 0.364 | 1.92 | 4.12 | 4.95 | -0.457 | 0.096 | 0.501 | 0.376 | -0.631 | 0.801 | -0.59 | 1.77
